Values joined by “and” are separate entries in the source; they are usually repeats but may differ in a detail not shown here. Equal values may be shown once. Records with an inconclusive call do not appear. Entries that show only a call come without a potency. More than one record can exist for a structure, and the calls need not agree. Active and inactive are the calls of the source. The call rests on the fitted dose curve.
Test: qHTS assay for small molecule agonists of the p53 signaling pathway (AID 651631); further: nearly all actives have a fitted effect of over 15% in size
Conditions: HCT-116 p53RE-bla reporter, beta-lactamase FRET ratio, 16 h; series mostly up to 73.3 µM
How it was run: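 Read-out is beta-lactamase FRET fluorescence measured 2 h after substrate addition at room temperature, in HCT-116 cells with a p53 response element-driven reporter exposed to compounds for 16 h at 37 °C.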
Potency means the concentration at half of the fitted maximal effect.

SMILES	Potency
Cc1cccc(N(C)C(=S)Oc2ccc3ccccc3c2)c1	inactive
COc1ccc(OC)c(C(O)CNC(=O)CN)c1 (centres undefined)	inactive
O=C(c1ccccc1)c1ccc(O)cc1O	inactive
OC(CCl)CCl	inactive
CC1=CCC(C(C)(C)O)CC1 (centres undefined)	inactive
CN(C)CCC=C1c2ccccc2CCc2ccccc21	61.1 µM (active)
Nc1ccccc1N	62.6 µM (active) and 27.3 µM (active)
O=C(OCc1ccccc1)c1ccccc1O	inactive
c1cc(-c2ccncc2)ccn1	inactive
CC(=O)c1ccccn1	inactive
CCCCNS(=O)(=O)c1ccccc1	inactive
C=CC(C)(CCC=C(C)C)OC(C)=O (centres undefined)	inactive
Cn1cnc([N+](=O)[O-])c1Sc1ncnc2nc[nH]c12	24.2 µM (active)
OCCO	inactive
NNc1ccc(C(=O)O)cc1	inactive
Cc1cccc(C(=O)O)c1	inactive
C=C(C)C1CC=C(C)CC1 (centres undefined)	inactive
CC(C)CC(C)(O)C#CC(C)(O)CC(C)C (centres undefined)	inactive
C#C[C@]1(O)CC[C@H]2[C@@H]3CCC4=Cc5oncc5C[C@]4(C)[C@H]3CC[C@@]21C	inactive
CCOC(=O)C(C#N)=C(c1ccccc1)c1ccccc1	inactive

SMILES	Potency
Nc1ccc(S(=O)(=O)Nc2cnc3ccccc3n2)cc1	inactive
CCCCOCCOCCOCCO	inactive
c1ccncc1	inactive
COC(=O)CCC(=O)OC	inactive
Cc1[nH]c(=O)c(C#N)cc1-c1ccncc1	inactive
O=Cc1ccccc1O	inactive
C=C(C)C(=O)OCCOC(=O)C(=C)C	inactive
CN1C(C(=O)Nc2ccccn2)=C(O)c2ccccc2S1(=O)=O	inactive
CNCCCC12CCC(c3ccccc31)c1ccccc12	inactive
C[C@]12CC[C@H]3[C@@H](CCC4=CC(=O)CC[C@@]43C)[C@@H]1CC[C@@H]2C(=O)CO	inactive
O=C(c1ccc(OCCN2CCCCC2)cc1)c1c(-c2ccc(O)cc2)sc2cc(O)ccc12	29.8 µM (active) and 68.7 µM (active) and 61.1 µM (active)
COc1cccc2c1C(=O)c1c(O)c3c(c(O)c1C2=O)C[C@@](O)(C(=O)CO)C[C@@H]3O[C@H]1C[C@H](N)[C@H](O)[C@H](C)O1	inactive and 596 nM (active) and 243 nM (active)
Cc1cccc([N+](=O)[O-])c1C	inactive
Cc1c(C(N)=O)cc([N+](=O)[O-])cc1[N+](=O)[O-]	inactive
CC(C)(C)NC(=O)[C@H]1CC[C@H]2[C@@H]3CC[C@H]4NC(=O)C=C[C@]4(C)[C@H]3CC[C@]12C	inactive
C#C[C@]1(O)CC[C@H]2[C@@H]3CCc4cc(OC)ccc4[C@H]3CC[C@@]21C	inactive
COC(C)COC(C)COC(C)CO (centres undefined)	inactive
O=C(/C=C/c1ccccc1)OCc1ccccc1	inactive
CC(=O)C1(C)CC2=C(CCCC2(C)C)CC1C (centres undefined)	inactive
